# For part of these data: Measured potencies and affinities stand elsewhere.
# Legend:
# [1] = target: Protein translocase subunit SecA (Escherichia coli (strain K12)) (UniProt P10408); experiment: Assay to Identify E. coli SecA ATPase Inhibitors; type: functional; set-up: scale not given: direction of the effect not stated beside the values; conditions: 30 µM
# [2] = target: T1, Ubiquitin-activating enzyme e1, putative (Leishmania donovani (strain BPK282A1)) (UniProt E9BSI1); experiment: Leishmania donovani Ubiquitin Activating Enzyme (LdE1); type: functional; set-up: scale not given: direction of the effect not stated beside the values; conditions: 30 µM
# T1 sequence (whole entry): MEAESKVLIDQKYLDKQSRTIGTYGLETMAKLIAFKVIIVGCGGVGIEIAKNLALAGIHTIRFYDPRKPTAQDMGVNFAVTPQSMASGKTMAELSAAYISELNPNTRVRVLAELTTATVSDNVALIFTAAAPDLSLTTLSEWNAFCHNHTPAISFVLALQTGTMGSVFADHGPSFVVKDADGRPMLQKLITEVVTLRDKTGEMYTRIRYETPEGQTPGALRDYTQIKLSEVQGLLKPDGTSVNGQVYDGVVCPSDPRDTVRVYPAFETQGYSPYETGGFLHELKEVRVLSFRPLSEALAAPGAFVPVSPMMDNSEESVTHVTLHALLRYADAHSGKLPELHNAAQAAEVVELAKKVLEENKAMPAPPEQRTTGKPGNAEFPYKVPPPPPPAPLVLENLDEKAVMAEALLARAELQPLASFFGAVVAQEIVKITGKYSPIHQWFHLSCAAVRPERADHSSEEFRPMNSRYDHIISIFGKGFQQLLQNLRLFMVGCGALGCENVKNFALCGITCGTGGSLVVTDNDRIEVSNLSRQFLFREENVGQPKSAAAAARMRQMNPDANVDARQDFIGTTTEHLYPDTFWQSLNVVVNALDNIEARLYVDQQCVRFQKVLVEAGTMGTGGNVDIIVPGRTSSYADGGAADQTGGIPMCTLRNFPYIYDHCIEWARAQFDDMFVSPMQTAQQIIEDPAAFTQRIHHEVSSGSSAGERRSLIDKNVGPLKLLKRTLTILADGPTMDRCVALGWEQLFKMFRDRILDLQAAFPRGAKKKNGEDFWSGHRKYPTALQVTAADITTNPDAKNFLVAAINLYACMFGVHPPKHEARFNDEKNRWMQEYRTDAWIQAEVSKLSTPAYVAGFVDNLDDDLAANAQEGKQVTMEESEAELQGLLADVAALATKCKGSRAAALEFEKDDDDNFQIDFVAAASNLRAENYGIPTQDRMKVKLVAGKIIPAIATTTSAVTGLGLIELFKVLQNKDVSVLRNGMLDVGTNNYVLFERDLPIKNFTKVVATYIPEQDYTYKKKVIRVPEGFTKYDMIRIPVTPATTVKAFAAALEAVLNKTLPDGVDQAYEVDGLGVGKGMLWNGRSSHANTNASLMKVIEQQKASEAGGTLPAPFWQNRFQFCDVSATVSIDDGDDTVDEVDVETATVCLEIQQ
# [3] = target: T2, Aspartate--tRNA(Asp/Asn) ligase (Mycobacterium tuberculosis (strain ATCC 25618 / H37Rv)) (UniProt P9WFW3); experiment: Assay for Asp RNA synthetase-1 from Mycobacterium tuberculosis; type: functional; set-up: scale not given: direction of the effect not stated beside the values; conditions: 30 µM; note: in the data most compounds retested in dose-response had high values
# T2 sequence (whole entry): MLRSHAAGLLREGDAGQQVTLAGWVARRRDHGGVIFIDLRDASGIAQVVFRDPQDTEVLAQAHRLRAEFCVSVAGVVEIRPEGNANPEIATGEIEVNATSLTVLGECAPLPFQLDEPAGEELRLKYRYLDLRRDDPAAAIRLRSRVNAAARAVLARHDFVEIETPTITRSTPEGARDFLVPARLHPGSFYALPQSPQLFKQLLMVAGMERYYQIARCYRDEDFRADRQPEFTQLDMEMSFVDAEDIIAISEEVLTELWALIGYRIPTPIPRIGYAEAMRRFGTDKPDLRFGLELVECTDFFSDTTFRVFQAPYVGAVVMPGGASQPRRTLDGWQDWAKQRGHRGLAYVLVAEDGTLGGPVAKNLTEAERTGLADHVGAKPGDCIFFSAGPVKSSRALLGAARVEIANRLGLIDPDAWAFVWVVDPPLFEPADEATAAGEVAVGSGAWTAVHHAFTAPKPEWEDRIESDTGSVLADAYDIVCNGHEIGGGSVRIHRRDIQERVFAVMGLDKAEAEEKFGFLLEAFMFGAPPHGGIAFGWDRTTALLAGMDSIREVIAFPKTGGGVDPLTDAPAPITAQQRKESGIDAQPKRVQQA
# [4] = target: AMP-activated protein kinase, AMPK (Homo sapiens) (UniProt P54646+O43741+P54619+Q9UGJ0+Q9Y478+Q13131+Q9UGI9); experiment: AMP-dependent Kinase enzyme assay. An in vitro enzyme assay that detects ADP turnover that is directly proportional to AMPK activity. This uses naive AMPK that is activated during the assay with MK-8722; type: functional; set-up: scale not given: direction of the effect not stated beside the values; conditions: 30 µM
# [5] = target: Sialic acid-binding Ig-like lectin 9 (Homo sapiens) (UniProt Q9Y336); experiment: Hs-Siglec9 ALPHAscreen SOP 20170721; set-up: scale not given: direction of the effect not stated beside the values; conditions: 10 µM
# Sialic acid-binding Ig-like lectin 9 (Homo sapiens), sequence (Q9Y336 whole entry): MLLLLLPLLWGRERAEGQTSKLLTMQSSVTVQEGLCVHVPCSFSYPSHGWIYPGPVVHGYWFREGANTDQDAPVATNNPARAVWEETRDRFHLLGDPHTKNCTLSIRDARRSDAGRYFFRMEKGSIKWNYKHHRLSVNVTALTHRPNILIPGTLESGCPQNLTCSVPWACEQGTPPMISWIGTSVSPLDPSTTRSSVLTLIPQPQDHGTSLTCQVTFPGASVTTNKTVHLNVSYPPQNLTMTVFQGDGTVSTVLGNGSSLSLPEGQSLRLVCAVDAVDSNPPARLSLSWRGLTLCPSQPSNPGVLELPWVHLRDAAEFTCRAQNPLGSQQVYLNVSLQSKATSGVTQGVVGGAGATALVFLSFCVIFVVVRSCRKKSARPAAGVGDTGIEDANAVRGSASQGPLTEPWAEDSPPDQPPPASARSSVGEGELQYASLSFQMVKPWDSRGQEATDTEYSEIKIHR
# Trypanosoma cruzi = experiment: Trypanosoma cruzi phosphomannomutase and mannose-1-phosphate guanylyltransferase assay; type: functional; set-up: scale not given: direction of the effect not stated beside the values; conditions: 10 µM
# [6] = target: T3, Arginase-2, mitochondrial (Homo sapiens) (UniProt P78540); experiment: in vitro enzyme assay to detect the production of urea directly proportional to the activity of Arginase II; type: functional; set-up: scale not given: in the data most compounds retested in dose-response had high values
# T3 sequence (whole entry): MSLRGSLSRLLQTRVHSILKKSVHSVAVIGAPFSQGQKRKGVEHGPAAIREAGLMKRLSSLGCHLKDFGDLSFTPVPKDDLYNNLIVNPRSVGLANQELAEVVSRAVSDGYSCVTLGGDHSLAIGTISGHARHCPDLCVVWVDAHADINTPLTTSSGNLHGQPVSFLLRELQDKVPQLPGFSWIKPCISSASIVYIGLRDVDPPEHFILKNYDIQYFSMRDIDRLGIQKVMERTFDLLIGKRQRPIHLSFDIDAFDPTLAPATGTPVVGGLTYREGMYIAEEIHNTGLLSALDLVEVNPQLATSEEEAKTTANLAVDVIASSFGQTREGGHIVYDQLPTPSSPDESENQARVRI
# [7] = target: T4, Proteasome subunit beta (Trypanosoma cruzi) (UniProt O96673); experiment: Trypanosoma cruzi proteasome chymotrypsin-like activity (TcProtChymo) assay.; type: functional; set-up: scale not given: in the data most compounds retested in dose-response had high values; conditions: 9.37 µM
# T4 sequence (whole entry): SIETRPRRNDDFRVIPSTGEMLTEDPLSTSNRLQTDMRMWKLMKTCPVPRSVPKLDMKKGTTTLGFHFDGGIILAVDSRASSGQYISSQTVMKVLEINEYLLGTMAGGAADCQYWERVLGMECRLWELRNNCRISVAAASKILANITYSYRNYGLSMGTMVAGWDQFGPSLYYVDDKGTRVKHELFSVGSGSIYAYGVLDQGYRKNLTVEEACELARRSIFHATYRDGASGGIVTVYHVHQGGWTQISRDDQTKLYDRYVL
# Homo sapiens = species: Homo sapiens; experiment: To identify inhibition of the IFN signalling (Jak-Stat) pathway via expression of an eGFP reporter gene under the control of an IFN-stimulated response element (ISRE) containing MxA promoter.; type: functional; set-up: scale not given: direction of the effect not stated beside the values; conditions: 30 µM
# [8] = target: Shiga toxin 2 (Escherichia coli O157:H7) (UniProt P09385+P09386); experiment: E. coli 0.157:H7 Shiga Toxin SOP - stx2 screening assay; type: functional; set-up: scale not given: direction of the effect not stated beside the values; conditions: 30 µM
# [9] = target: T5, Tyrosyl-tRNA synthetase, putative (Trypanosoma cruzi (strain CL Brener)) (UniProt Q4DSP6); experiment: Trypanosoma cruzi tyrosyl tRNA synthetase (TcYRS) _High Tyrosine SOP; type: functional; set-up: scale not given: in the data most compounds retested in dose-response had high values; conditions: 30 µM
# T5 sequence (whole entry): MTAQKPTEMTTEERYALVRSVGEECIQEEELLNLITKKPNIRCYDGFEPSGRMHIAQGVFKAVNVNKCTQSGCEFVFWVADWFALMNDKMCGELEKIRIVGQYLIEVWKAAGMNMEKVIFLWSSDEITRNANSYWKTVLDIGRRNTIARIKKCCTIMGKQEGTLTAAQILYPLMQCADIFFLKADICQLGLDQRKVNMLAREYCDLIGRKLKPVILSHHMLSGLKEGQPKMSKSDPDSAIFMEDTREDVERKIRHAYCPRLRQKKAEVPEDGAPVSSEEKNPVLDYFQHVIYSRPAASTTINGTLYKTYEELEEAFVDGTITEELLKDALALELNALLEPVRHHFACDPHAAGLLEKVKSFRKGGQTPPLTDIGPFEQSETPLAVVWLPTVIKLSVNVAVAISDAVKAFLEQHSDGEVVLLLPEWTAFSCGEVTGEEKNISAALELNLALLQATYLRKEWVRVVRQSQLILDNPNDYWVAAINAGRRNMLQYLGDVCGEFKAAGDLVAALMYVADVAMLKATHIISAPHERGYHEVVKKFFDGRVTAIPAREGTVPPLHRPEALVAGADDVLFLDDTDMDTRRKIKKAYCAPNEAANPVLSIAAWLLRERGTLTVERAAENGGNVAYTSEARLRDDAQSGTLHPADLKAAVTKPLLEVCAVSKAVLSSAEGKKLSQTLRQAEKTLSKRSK
# [10] = target: T5, Tyrosyl-tRNA synthetase, putative (Trypanosoma cruzi (strain CL Brener)); experiment: Trypanosoma cruzi tyrosyl tRNA synthetase (TcYRS) SOP; type: functional; set-up: scale not given: direction of the effect not stated beside the values; conditions: 30 µM
# [11] = target: Chromo domain-containing protein 1 (Saccharomyces cerevisiae (strain ATCC 204508 / S288c) (Baker's yeast)) (UniProt P32657); experiment: ScCHD-1 Enzyme Inhibition Assay; type: functional; set-up: scale not given: in the data most compounds retested in dose-response had high values; conditions: 30 µM
# Chromo domain-containing protein 1 (Saccharomyces cerevisiae (strain ATCC 204508 / S288c) (Baker's yeast)), sequence (P32657 whole entry, the tested form may be a part): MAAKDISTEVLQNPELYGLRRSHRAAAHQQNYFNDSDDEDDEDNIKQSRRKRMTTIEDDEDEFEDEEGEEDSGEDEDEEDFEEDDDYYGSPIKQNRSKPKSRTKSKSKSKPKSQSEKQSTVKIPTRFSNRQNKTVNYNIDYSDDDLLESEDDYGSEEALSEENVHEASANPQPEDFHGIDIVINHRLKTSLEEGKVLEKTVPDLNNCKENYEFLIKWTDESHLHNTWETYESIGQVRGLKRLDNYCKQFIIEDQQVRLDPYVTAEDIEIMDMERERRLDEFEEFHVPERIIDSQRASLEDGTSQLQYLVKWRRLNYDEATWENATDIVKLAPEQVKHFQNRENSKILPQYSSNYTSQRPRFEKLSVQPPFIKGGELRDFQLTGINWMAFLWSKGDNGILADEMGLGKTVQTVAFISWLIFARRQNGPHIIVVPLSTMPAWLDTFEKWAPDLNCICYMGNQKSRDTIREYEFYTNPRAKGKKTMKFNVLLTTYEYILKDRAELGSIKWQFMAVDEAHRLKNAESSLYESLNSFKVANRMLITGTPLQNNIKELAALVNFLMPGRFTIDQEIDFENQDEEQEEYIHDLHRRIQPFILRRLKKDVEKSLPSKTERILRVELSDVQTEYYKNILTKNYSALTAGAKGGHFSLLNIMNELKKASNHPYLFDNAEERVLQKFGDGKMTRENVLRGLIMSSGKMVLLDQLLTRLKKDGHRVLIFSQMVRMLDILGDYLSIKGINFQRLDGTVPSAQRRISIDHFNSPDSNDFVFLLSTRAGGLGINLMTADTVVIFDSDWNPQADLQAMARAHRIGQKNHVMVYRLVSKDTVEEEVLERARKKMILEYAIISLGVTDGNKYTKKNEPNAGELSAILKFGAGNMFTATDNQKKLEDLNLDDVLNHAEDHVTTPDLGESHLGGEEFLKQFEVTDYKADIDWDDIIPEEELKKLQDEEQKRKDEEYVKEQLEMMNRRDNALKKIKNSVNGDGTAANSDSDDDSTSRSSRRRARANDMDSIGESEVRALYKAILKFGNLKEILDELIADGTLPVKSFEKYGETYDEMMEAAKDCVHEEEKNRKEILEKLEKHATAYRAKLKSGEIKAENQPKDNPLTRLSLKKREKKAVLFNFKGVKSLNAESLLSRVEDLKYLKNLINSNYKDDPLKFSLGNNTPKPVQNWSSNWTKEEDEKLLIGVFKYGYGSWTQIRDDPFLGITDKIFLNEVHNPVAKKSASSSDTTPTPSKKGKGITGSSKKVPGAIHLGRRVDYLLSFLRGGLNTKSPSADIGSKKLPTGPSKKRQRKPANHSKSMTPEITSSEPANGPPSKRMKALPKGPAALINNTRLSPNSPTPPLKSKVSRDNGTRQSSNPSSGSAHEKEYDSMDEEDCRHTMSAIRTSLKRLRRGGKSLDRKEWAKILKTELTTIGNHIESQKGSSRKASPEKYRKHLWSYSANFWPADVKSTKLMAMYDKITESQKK
# [12] = target: T6, Methionyl-tRNA synthetase, putative (Leishmania donovani (strain BPK282A1)) (UniProt E9BF75); experiment: Leishmania donovani Methionine tRNA synthetase (LdMetRS):v7. Dose response assay; type: functional; set-up: conc 80 nM, time 150 minutes
# T6 sequence (whole entry): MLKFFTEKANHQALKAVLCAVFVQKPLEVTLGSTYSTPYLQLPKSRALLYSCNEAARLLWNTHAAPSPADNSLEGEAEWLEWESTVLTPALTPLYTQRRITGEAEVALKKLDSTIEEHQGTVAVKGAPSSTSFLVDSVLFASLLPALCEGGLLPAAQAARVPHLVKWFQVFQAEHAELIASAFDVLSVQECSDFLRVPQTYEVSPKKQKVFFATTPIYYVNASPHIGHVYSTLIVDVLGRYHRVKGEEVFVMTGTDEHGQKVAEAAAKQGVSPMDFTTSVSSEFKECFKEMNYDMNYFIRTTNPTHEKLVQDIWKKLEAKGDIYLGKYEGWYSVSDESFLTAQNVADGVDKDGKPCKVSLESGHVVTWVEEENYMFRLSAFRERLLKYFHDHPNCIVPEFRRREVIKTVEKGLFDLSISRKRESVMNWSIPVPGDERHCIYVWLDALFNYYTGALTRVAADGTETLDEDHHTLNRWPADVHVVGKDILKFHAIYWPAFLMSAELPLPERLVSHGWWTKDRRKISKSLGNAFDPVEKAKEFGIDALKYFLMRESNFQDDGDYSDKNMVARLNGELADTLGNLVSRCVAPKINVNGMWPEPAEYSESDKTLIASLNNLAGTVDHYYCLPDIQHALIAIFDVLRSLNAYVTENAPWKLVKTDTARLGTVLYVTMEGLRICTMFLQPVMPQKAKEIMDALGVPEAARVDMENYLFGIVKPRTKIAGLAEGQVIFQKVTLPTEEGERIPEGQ
# Protein translocase subunit SecA (Escherichia coli (strain K12)), sequence (P10408 whole entry): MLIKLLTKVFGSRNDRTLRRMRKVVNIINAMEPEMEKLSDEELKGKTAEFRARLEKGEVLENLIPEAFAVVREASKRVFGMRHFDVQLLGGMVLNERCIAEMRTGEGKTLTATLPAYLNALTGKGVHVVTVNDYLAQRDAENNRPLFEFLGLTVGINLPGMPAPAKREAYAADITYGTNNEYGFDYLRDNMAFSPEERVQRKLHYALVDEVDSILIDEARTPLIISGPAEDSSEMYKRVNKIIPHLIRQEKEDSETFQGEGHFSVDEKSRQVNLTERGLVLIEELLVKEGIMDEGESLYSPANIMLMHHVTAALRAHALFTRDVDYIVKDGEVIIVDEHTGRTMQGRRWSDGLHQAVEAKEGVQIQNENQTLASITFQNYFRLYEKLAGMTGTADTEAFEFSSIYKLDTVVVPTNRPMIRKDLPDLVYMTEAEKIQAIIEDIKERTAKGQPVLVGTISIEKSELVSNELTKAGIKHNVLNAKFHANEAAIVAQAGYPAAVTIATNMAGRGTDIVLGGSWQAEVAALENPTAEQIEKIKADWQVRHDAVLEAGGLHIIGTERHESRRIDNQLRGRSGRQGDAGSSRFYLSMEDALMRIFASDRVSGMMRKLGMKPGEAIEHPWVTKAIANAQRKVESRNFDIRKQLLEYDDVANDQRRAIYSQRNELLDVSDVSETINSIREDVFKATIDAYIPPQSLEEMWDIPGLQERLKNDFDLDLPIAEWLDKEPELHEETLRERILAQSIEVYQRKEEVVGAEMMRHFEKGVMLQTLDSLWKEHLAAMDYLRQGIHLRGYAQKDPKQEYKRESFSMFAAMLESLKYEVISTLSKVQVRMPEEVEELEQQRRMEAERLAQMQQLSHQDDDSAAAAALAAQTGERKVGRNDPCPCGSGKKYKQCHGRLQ
compound,measurement,setting,value
c1ccc(CN2CC[C@]3(C[C@@H](Oc4ccccn4)CO3)C2)nc1,Percent Effect,[1],-4.14%
same,Percent Effect,[2],18.7%
same,Percent Effect,[3],-1.57%
same,Percent Effect,[4],-1.39%
same,Percent Effect,[5],-5.45%
same,Percent Effect,Trypanosoma cruzi,-0.394%
same,Percent Effect,[6]; 30 µM,-12.4%
same,Percent Effect,[6]; 33.3 µM,0.233%
same,Percent Effect,[7],5.02%
same,Percent Effect,Homo sapiens,17.7%
same,Percent Effect,[8],-36.4%
same,Percent Effect,[9],2.13%
same,Percent Effect,[10],14.1%
same,Percent Effect,[11],-0.948%
Clc1cc(Cl)cc(CNCCc2ccccc2)c1,PXC50,"[12]; BOTTOM -4.203249798, HILLSLOPE 1.160005452, MAX_EFFECT 61.75908222, TOP 67.85944211",3.6
NC1CC1c1ccc(Cl)cc1Cl (stereo not drawn),PXC50,[12]; MAX_EFFECT 19.58174905,< 3
same,PXC50,[12]; MAX_EFFECT 31.74946004,< 3
Cc1noc(C)c1CN1CC[C@H]2C[C@@H](c3nccs3)O[C@@H]2C1,Percent Effect,[1],-4.73%
same,Percent Effect,[2],5.41%
same,Percent Effect,[3],3.41%
same,Percent Effect,[4],3.53%
same,Percent Effect,[5],1.06%
same,Percent Effect,Trypanosoma cruzi,0.88%
same,Percent Effect,[6]; 33.3 µM,0.319%
same,Percent Effect,[7],18.1%
same,Percent Effect,Homo sapiens,4.79%
same,Percent Effect,[8],11.3%
same,Percent Effect,[9],1.08%
same,Percent Effect,[10],7.69%
same,Percent Effect,[11],-0.345%
COc1cccc(CC(C)NC(=O)NCc2ccn(C)c2)c1 (stereo not drawn),PXC50,[12]; MAX_EFFECT 39.40455342,< 4
same,PXC50,[12]; MAX_EFFECT 41.30434783,< 4
same,PXC50,[12]; MAX_EFFECT 46.2585034,< 4

# From ChEMBL document CHEMBL3988442, “University of Dundee, Small-Polar-MMV Screening Library” (2021)
